# Source: the supplement of paper PMC10037445
# The full ranking holds about 2,900 compounds; the median of “NF-kB SEAP reporter activity, fold change vs agonist alone” is about 0.99, and the highest 2% start at about 2.6. What follows is part of a selection rich in the highest values, with near analogues and random picks from the rest.
# Tests used:
# [1] = test system: RAW-Dual; assay: NF-kB SEAP reporter activity, fold change vs agonist alone; cytotoxicity flag (confluency mask): not cytotoxic; higher = enhanced NF-kB activity
# Method in brief: (§1)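 Library stock was pin-tooled at 50 nL into 384-well plates of RAW-Dual macrophages (50,000 cells/well, DMEM), followed 1 h later by a PRR agonist, and the cells were kept at 37 °C, 5% CO2. Supernatant collected after 20 hours was read for IRF by QuantiLuc luminescence and for NF-κB by QuantiBlue absorbance at 620 nm. Reporter activity is fold change over agonist-alone wells, and a well counted as cytotoxic when its IncuCyte confluency was below 70% of agonist controls in both mask sets.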
# [2] = test system: RAW-Dual; assay: NF-kB SEAP reporter activity, fold change vs agonist alone; higher = enhanced NF-kB activity
# Method in brief: as §1
# [3] = test system: RAW-Dual; assay: NF-kB SEAP reporter activity, fold change vs agonist alone; cytotoxicity flag (confluency mask): cytotoxic (confluency <70% of control); higher = enhanced NF-kB activity
# Method in brief: as §1
# [4] = agonist: ODN 1826 (TLR9) 0.5 ug/mL
# [5] = agonist: Pam2CSK4 (TLR2/6) 0.1 ug/mL
# [6] = agonist: Pam3CSK4 (TLR2/1) 0.1 ug/mL
# [7] = library stock concentration (final ~1000-fold dilution): 10 mM water, cytotoxicity flag (confluency mask): not cytotoxic, agonist: Imiquimod (TLR7) […]
# [8] = library stock concentration (final ~1000-fold dilution): 10 mM water, cytotoxicity flag (confluency mask): not cytotoxic, agonist: MPLA (TLR4) […]
# [9] = library stock concentration (final ~1000-fold dilution): 10 mM, cytotoxicity flag (confluency mask): cytotoxic (confluency <70% of control), agonist: Imiquimod (TLR7) […]
# [10] = library stock concentration (final ~1000-fold dilution): 10 mM, cytotoxicity flag (confluency mask): cytotoxic (confluency <70% of control), agonist: MPLA (TLR4) […]
# [11] = library stock concentration (final ~1000-fold dilution): 10 mM, cytotoxicity flag (confluency mask): not cytotoxic, agonist: Imiquimod (TLR7) […]
# [12] = library stock concentration (final ~1000-fold dilution): 10 mM, cytotoxicity flag (confluency mask): not cytotoxic, agonist: MPLA (TLR4) […]
smiles,measurement,setting,value
CC(C)(C)N.CCCC(NC(C)C(=O)N1C(C(=O)O)CC2CCCCC21)C(=O)OCC (stereo unspecified) (library stock concentration (final ~1000-fold dilution): 10 mM water),NF-kB SEAP reporter activity,[1]; agonist: LPS (TLR4) 0.1 ug/mL,1.05
same,NF-kB SEAP reporter activity,[1]; [4],1.13
same,NF-kB SEAP reporter activity,[1]; [5],1.17
same,NF-kB SEAP reporter activity,[1]; [6],1.02
CC(C)(C)N.CCCC(NC(C)C(=O)N1C(C(=O)O)CC2CCCCC21)C(=O)OCC (stereo unspecified),NF-kB SEAP reporter activity,[2]; [7],0.909
same,NF-kB SEAP reporter activity,[2]; [8],1.04
CC(C)(C)Cn1c(N)nc2ccc(-c3[nH]c(C(C)(C)C)nc3-c3ccc(F)cc3)nc21.CS(=O)(=O)O.CS(=O)(=O)O (library stock concentration (final ~1000-fold dilution): 10 mM water),NF-kB SEAP reporter activity,[1]; agonist: LPS (TLR4) 0.1 ug/mL,1.03
same,NF-kB SEAP reporter activity,[1]; [4],0.512
same,NF-kB SEAP reporter activity,[1]; [5],0.242
same,NF-kB SEAP reporter activity,[1]; [6],0.506
CC(C)(C)Cn1c(N)nc2ccc(-c3[nH]c(C(C)(C)C)nc3-c3ccc(F)cc3)nc21.CS(=O)(=O)O.CS(=O)(=O)O,NF-kB SEAP reporter activity,[2]; [7],0.303
same,NF-kB SEAP reporter activity,[2]; [8],0.892
C1=CCOCc2cc(ccc2OCCN2CCCC2)Nc2nccc(n2)-c2cccc(c2)COC1 (library stock concentration (final ~1000-fold dilution): 10 mM),NF-kB SEAP reporter activity,[3]; agonist: LPS (TLR4) 0.1 ug/mL,0.498
same,NF-kB SEAP reporter activity,[3]; [4],0.245
same,NF-kB SEAP reporter activity,[3]; [5],0.176
same,NF-kB SEAP reporter activity,[3]; [6],0.256
C1=CCOCc2cc(ccc2OCCN2CCCC2)Nc2nccc(n2)-c2cccc(c2)COC1,NF-kB SEAP reporter activity,[2]; [9],1.52
same,NF-kB SEAP reporter activity,[2]; [10],0.838
CC(C)n1cc(-c2ccc3c(c2)N(C)CC3)c2c(NS(=O)(=O)c3ccn(C)n3)ccnc21,NF-kB SEAP reporter activity,[2]; [11],0.948
same,NF-kB SEAP reporter activity,[2]; [12],1.02
CC(C)n1cc(-c2ccc3c(c2)N(C)CC3)c2c(NS(=O)(=O)c3ccn(C)n3)ccnc21 (library stock concentration (final ~1000-fold dilution): 10 mM),NF-kB SEAP reporter activity,[1]; agonist: LPS (TLR4) 0.1 ug/mL,1.25
same,NF-kB SEAP reporter activity,[1]; [4],1.12
same,NF-kB SEAP reporter activity,[1]; [5],1.14
same,NF-kB SEAP reporter activity,[1]; [6],1.07
O=C1c2c(O)cc(O)cc2OC(c2cc(O)c(O)c(O)c2)C1O (stereo unspecified) (library stock concentration (final ~1000-fold dilution): 10 mM),NF-kB SEAP reporter activity,[1]; agonist: LPS (TLR4) 0.1 ug/mL,0.954
same,NF-kB SEAP reporter activity,[1]; [4],1.02
same,NF-kB SEAP reporter activity,[1]; [5],0.798
same,NF-kB SEAP reporter activity,[1]; [6],0.657
O=C1c2c(O)cc(O)cc2OC(c2cc(O)c(O)c(O)c2)C1O (stereo unspecified),NF-kB SEAP reporter activity,[2]; [11],0.946
same,NF-kB SEAP reporter activity,[2]; [12],1.07
CC(C)(C)NC(=O)c1cncn1C1CCN(c2ccc(-c3nnc(C(F)(F)F)o3)cn2)CC1,NF-kB SEAP reporter activity,[2]; [11],1.87
same,NF-kB SEAP reporter activity,[2]; [12],2.37
CC(C)(C)NC(=O)c1cncn1C1CCN(c2ccc(-c3nnc(C(F)(F)F)o3)cn2)CC1 (library stock concentration (final ~1000-fold dilution): 10 mM),NF-kB SEAP reporter activity,[1]; agonist: LPS (TLR4) 0.1 ug/mL,6.27
same,NF-kB SEAP reporter activity,[1]; [4],3.15
same,NF-kB SEAP reporter activity,[1]; [5],1.66
same,NF-kB SEAP reporter activity,[1]; [6],2.84
CC1(C)CCC2(C(=O)O)CCC3(C)C(=CCC4C5(C)CCC(=O)C(C)(C)C5CCC43C)C2C1 (stereo unspecified),NF-kB SEAP reporter activity,[2]; [11],0.8
same,NF-kB SEAP reporter activity,[2]; [12],1.27
CC1(C)CCC2(C(=O)O)CCC3(C)C(=CCC4C5(C)CCC(=O)C(C)(C)C5CCC43C)C2C1 (stereo unspecified) (library stock concentration (final ~1000-fold dilution): 10 mM),NF-kB SEAP reporter activity,[1]; agonist: LPS (TLR4) 0.1 ug/mL,0.91
same,NF-kB SEAP reporter activity,[1]; [4],0.824
same,NF-kB SEAP reporter activity,[1]; [5],0.664
same,NF-kB SEAP reporter activity,[1]; [6],0.842
CC(=O)N1c2ccc(-c3ccc(C(=O)O)cc3)cc2C(Nc2ccc(Cl)cc2)CC1C (stereo unspecified) (library stock concentration (final ~1000-fold dilution): 10 mM),NF-kB SEAP reporter activity,[1]; agonist: LPS (TLR4) 0.1 ug/mL,4.2
same,NF-kB SEAP reporter activity,[1]; [4],2.49
same,NF-kB SEAP reporter activity,[1]; [5],1.06
same,NF-kB SEAP reporter activity,[1]; [6],1.85
CC(=O)N1c2ccc(-c3ccc(C(=O)O)cc3)cc2C(Nc2ccc(Cl)cc2)CC1C (stereo unspecified),NF-kB SEAP reporter activity,[2]; [11],1.56
same,NF-kB SEAP reporter activity,[2]; [12],2.37
CC(=O)OC12COC1CC(O)C1(C)C(=O)C(O)C3=C(C)C(OC(=O)C(O)C(NC(=O)OC(C)(C)C)c4ccccc4)CC(O)(C(OC(=O)c4ccccc4)C21)C3(C)C.O.O.O (stereo unspecified),NF-kB SEAP reporter activity,[2]; [11],1.07
same,NF-kB SEAP reporter activity,[2]; [12],1.23
CC(=O)OC12COC1CC(O)C1(C)C(=O)C(O)C3=C(C)C(OC(=O)C(O)C(NC(=O)OC(C)(C)C)c4ccccc4)CC(O)(C(OC(=O)c4ccccc4)C21)C3(C)C.O.O.O (stereo unspecified) (library stock concentration (final ~1000-fold dilution): 10 mM),NF-kB SEAP reporter activity,[1]; agonist: LPS (TLR4) 0.1 ug/mL,1.26
same,NF-kB SEAP reporter activity,[1]; [4],0.91
same,NF-kB SEAP reporter activity,[1]; [5],0.697
same,NF-kB SEAP reporter activity,[1]; [6],0.713
CC1OC(OC2C(O)C(OCCc3ccc(O)c(O)c3)OC(CO)C2OC(=O)/C=C/c2ccc(O)c(O)c2)C(O)C(O)C1O (stereo unspecified),NF-kB SEAP reporter activity,[2]; [12],1.02
CC1OC(OC2C(O)C(OCCc3ccc(O)c(O)c3)OC(CO)C2OC(=O)/C=C/c2ccc(O)c(O)c2)C(O)C(O)C1O (stereo unspecified) (library stock concentration (final ~1000-fold dilution): 10 mM),NF-kB SEAP reporter activity,[1]; agonist: LPS (TLR4) 0.1 ug/mL,1.21
same,NF-kB SEAP reporter activity,[1]; [4],1.05
same,NF-kB SEAP reporter activity,[1]; [5],1.03
same,NF-kB SEAP reporter activity,[1]; [6],1.11
CN1CCCN=C1/C=C/c1cccc(O)c1.O=C(O)c1cc2ccccc2c(Cc2c(O)c(C(=O)O)cc3ccccc23)c1O,NF-kB SEAP reporter activity,[2]; [11],0.944
same,NF-kB SEAP reporter activity,[2]; [12],1.12
CN1CCCN=C1/C=C/c1cccc(O)c1.O=C(O)c1cc2ccccc2c(Cc2c(O)c(C(=O)O)cc3ccccc23)c1O (library stock concentration (final ~1000-fold dilution): 10 mM),NF-kB SEAP reporter activity,[1]; agonist: LPS (TLR4) 0.1 ug/mL,0.973
same,NF-kB SEAP reporter activity,[1]; [4],0.993
same,NF-kB SEAP reporter activity,[1]; [5],1.01
same,NF-kB SEAP reporter activity,[1]; [6],0.594
CC(C)N1CCN(Cc2cnc(-c3cc(-c4cccc5[nH]ccc45)cc4[nH]ncc34)o2)CC1 (library stock concentration (final ~1000-fold dilution): 10 mM),NF-kB SEAP reporter activity,[1]; agonist: LPS (TLR4) 0.1 ug/mL,4.66
same,NF-kB SEAP reporter activity,[1]; [4],0.196
same,NF-kB SEAP reporter activity,[1]; [5],0.982
same,NF-kB SEAP reporter activity,[1]; [6],1.86
CC(C)N1CCN(Cc2cnc(-c3cc(-c4cccc5[nH]ccc45)cc4[nH]ncc34)o2)CC1,NF-kB SEAP reporter activity,[2]; [11],0.519
same,NF-kB SEAP reporter activity,[2]; [12],1.83
C[N+]1(C)CCC[C@H]1C(=O)O (library stock concentration (final ~1000-fold dilution): 10 mM),NF-kB SEAP reporter activity,[1]; agonist: LPS (TLR4) 0.1 ug/mL,1.08
same,NF-kB SEAP reporter activity,[1]; [4],1.08
same,NF-kB SEAP reporter activity,[1]; [5],1.16
same,NF-kB SEAP reporter activity,[1]; [6],1.08
C[N+]1(C)CCC[C@H]1C(=O)O,NF-kB SEAP reporter activity,[2]; [11],0.952
same,NF-kB SEAP reporter activity,[2]; [12],0.985
CCCC(NC(=O)/C(C#N)=C/c1cccc(Br)n1)c1ccccc1 (stereo unspecified),NF-kB SEAP reporter activity,[2]; [11],0.971
same,NF-kB SEAP reporter activity,[2]; [12],0.962
CCCC(NC(=O)/C(C#N)=C/c1cccc(Br)n1)c1ccccc1 (stereo unspecified) (library stock concentration (final ~1000-fold dilution): 10 mM),NF-kB SEAP reporter activity,[1]; agonist: LPS (TLR4) 0.1 ug/mL,0.416
same,NF-kB SEAP reporter activity,[1]; [4],0.925
same,NF-kB SEAP reporter activity,[1]; [5],0.387
same,NF-kB SEAP reporter activity,[1]; [6],0.838
Cc1[nH]c2ccccc2c1CCNC(=O)c1cccs1 (library stock concentration (final ~1000-fold dilution): 10 mM),NF-kB SEAP reporter activity,[1]; agonist: LPS (TLR4) 0.1 ug/mL,1
same,NF-kB SEAP reporter activity,[1]; [4],1.06
same,NF-kB SEAP reporter activity,[1]; [5],1.12
same,NF-kB SEAP reporter activity,[1]; [6],0.991
Cc1[nH]c2ccccc2c1CCNCc1ccc(/C=C/C(=O)NO)cc1,NF-kB SEAP reporter activity,[2]; [9],2.51
same,NF-kB SEAP reporter activity,[2]; [10],2.63
Cc1[nH]c2ccccc2c1CCNC(=O)c1cccs1,NF-kB SEAP reporter activity,[2]; [11],1.06
same,NF-kB SEAP reporter activity,[2]; [12],1.11
Cc1[nH]c2ccccc2c1C1=C(NCCc2ccc(F)cc2)C(=O)N(C)C1=O (library stock concentration (final ~1000-fold dilution): 10 mM),NF-kB SEAP reporter activity,[1]; agonist: LPS (TLR4) 0.1 ug/mL,1.23
same,NF-kB SEAP reporter activity,[1]; [4],0.588
same,NF-kB SEAP reporter activity,[1]; [5],0.531
same,NF-kB SEAP reporter activity,[1]; [6],0.337
Cc1[nH]c2ccccc2c1CCNCc1ccc(/C=C/C(=O)NO)cc1 (library stock concentration (final ~1000-fold dilution): 10 mM),NF-kB SEAP reporter activity,[3]; agonist: LPS (TLR4) 0.1 ug/mL,4.6
same,NF-kB SEAP reporter activity,[3]; [4],0.219
same,NF-kB SEAP reporter activity,[3]; [5],0.886
same,NF-kB SEAP reporter activity,[3]; [6],1.47
Cc1[nH]c2ccccc2c1C1=C(NCCc2ccc(F)cc2)C(=O)N(C)C1=O,NF-kB SEAP reporter activity,[2]; [11],1.01
same,NF-kB SEAP reporter activity,[2]; [12],1.28
